CHX counter = Cycloheximide Counterscreen for Small Molecule Inhibitors of Shiga Toxin; cell reporter, cycloheximide protein synthesis inhibition counterscreen; max response, %; 300,000 compounds, 12% hits; in the data active means max response mostly above about 13%, no sharp cut-off; inactive means mostly below about 14%; further: read at 38.3 µM for the half of the compounds with a filed dose; 0% is about no effect
Pf growth 48h = Primary qHTS for delayed death inhibitors of the malarial parasite plastid, 48 hour incubation; Potency, µM (highest dose often 28.7 µM), without a hit: top-dose activity change, negative = inhibition, actives largely listed as inhibitors; P. falciparum luciferase growth in erythrocytes, 48 h; AID 504832, 2011; 310,000 compounds, 5.9% hits; further: potency means the concentration at half of the fitted maximal effect; on the % scale 0 is the no-effect control and ±100 the full control effect
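Growth was read as firefly luciferase luminescence after a 48 h, 37 C, 5% CO2 exposure of compounds to reporter-bearing P. falciparum cultures (0.1% parasitemia, 2% hematocrit final) in Albumax-supplemented RPMI 1640.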
Shiga toxin inh = A qHTS for Small Molecule Inhibitors of Shiga Toxin. Vero cells, Shiga toxin protein synthesis inhibition reporter. inhibition, % at 38.7 µM. 290,000 compounds, 9.2% hits. AID 2315, 2010; in the data active means inhibition mostly above about 28%, no sharp cut-off; inactive means mostly below about 43%; further: 0% is about no effect
Pf growth 96h = Primary qHTS for delayed death inhibitors of the malarial parasite plastid, 96 hour incubation; P. falciparum luciferase reporter growth, 96 h; Potency, µM (series often up to 28.7 µM), inactives show at the top dose activity change, negative = inhibition, actives largely listed as inhibitors; 320,000 compounds, 6.9% hits; further: potency means the concentration at half of the fitted maximal effect; on the % scale 0 is the no-effect control and ±100 the full control effect
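Plates of compound plus infected erythrocytes (2% hematocrit, 0.05% parasitemia final) incubate 96 hours, 37 C, 5% CO2. Detection reagent added; reduced luminescence from the parasites' luciferase reporter flags inhibition.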
NS1 function inh = qHTS Assay for Inhibitors of Influenza NS1 Protein Function; Potency, µM (top dose mostly 46.1 µM), without a hit: at the top dose activity, positive = more growth; 270,000 compounds, 0.4% hits; AID 2326, 2010; calls by dose curve; further: potency means the concentration at half of the fitted maximal effect; actives are rising curves; nearly all actives have a fitted effect of over 50% in size
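Growth recovery, yeast-based: influenza A NS1 expressed in S. cerevisiae causes slow growth, and suppressors are detected by OD600. The parent strain without NS1 is used as positive control.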
Sm TGR block = qHTS Assay for the Inhibitors of Schistosoma Mansoni Peroxiredoxins. Potency, µM (highest dose often 114 µM), for inactives: at the top dose activity change, negative = inhibition, actives largely listed as inhibitors. purified TGR, DTNB reduction, TNB absorbance 405 nm. Schistosoma mansoni thioredoxin glutathione reductase (TGR), Q962Y6. 360,000 compounds, 3% hits; further: potency means the concentration at half of the fitted maximal effect; on the % scale 0 is the no-effect control and ±100 the full control effect; nearly all actives have a fitted effect of over 60% in size
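First, TGR (20 nM dispensed) and NADPH were mixed with compound. Second, a 15 min room-temperature incubation followed. Third, further NADPH and then DTNB were added to start the reaction. Finally, TNB absorbance was monitored kinetically.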
The depositor's hits bear a star; i = inactive; u = inconclusive; x = no result given. This is a sample that favours compounds with a hit; in the whole collection about 21% have one here. Unless noted, the call rests on the fitted dose curve; in most records, active means well fitted curve in the direction sought with a large enough effect; inconclusive means small, poorly fitted or top-dose-only effect, or another doubt; inactive means no such curve, though single readings can be large; an effect the other way counts as inactive or inconclusive.

SMILES	CHX counter	Pf growth 48h	Shiga toxin inh	Pf growth 96h	NS1 function inh	Sm TGR block
O=C(CSc1nc2c(oc3ccccc32)c(=O)n1Cc1ccco1)Nc1ccccc1	x	x	x	x	x	1%
Cn1c(C(=O)N2CCC(C(=O)NCCc3ccccc3)CC2)cc2sccc21	x	x	x	x	x	3%
CCOC(=O)CNC(=O)C1CCCc2c1[nH]c1ccc(Cl)cc21 (stereo not drawn)	-1	-7%	-12	26%	0%	0%
CCN(CC)C(=O)c1sc2c(c1C)c(=O)n(-c1ccc(OC)cc1OC)c(=O)n2CC(=O)c1ccc(Cl)cc1	x	x	x	x	x	2%
Cc1ccc(NC(=S)NNC(=S)NC2CCCCC2)cc1	-7	0%	35	-4%	x	1%
Clc1cccc(-c2cc3nc4c(c(N5CCNCC5)n3n2)CCCC4)c1	31*	87%	43	-6%	4%	0%
c1ccc(-c2nnc(SCCC3OCCCO3)o2)cc1	43*	272%	104*	84%	10%	-24%
COc1ccc(/C=N/NC(=O)c2nn(-c3ccccc3)c(=O)c3c(N)scc23)cc1	5	u	-7	u	1%	-16%
COC(=O)Nc1ccc(S(=O)(=O)NC2CCCCC2)cc1	-4	11%	13	-23%	2%	-11%
Cc1onc(-c2ccccc2)c1C(=O)N1CCC(CO)(Cc2ccccc2)CC1	15	-11%	-1	-2%	-13%	3%
O=c1/c(=C\c2ccc3c(c2)OCO3)sc2n1CCCN=2	28*	150%	50*	-28%	-38%	0%
C/C(CC(=O)Nc1ccc2ccccc2c1)=N\NC(=O)c1ccc(O)c(O)c1	38*	45%	86*	10%	-9%	7%
CCc1cc2c(COC(=O)c3cc(S(=O)(=O)N4CCOCC4)ccc3F)cc(=O)oc2cc1O	x	u	x	15µM*	x	-28%
Cc1[nH]c2ccccc2c1C(=O)COc1ccccc1F	25*	-7%	74	25%	-5%	-10%
CCOc1cc2[nH]c(=S)n(C3CC3)c(=O)c2cc1OCC	6	-8%	-16	u	x	-1%
Cc1ccsc1/C=N/NC(=O)c1nnn(-c2nonc2N)c1-c1ccc2c(c1)OCO2	-3	3.3µM*	-5	0.13µM*	2%	-4%
COc1ccc(C2CC(c3ccccc3)=NN2C(=O)CN2N=NC3C(=O)N(c4cccc(F)c4)C(=O)C32)cc1 (stereo not drawn)	11*	-14%	-9	u	24%	-13%
C=CCn1c(NCc2ccccc2)nc2ccccc21	16*	42%	51	70%	-18%	0%
Cc1ccc(CNc2ccc(N3CCOCC3)cc2)cc1	21*	-1%	52*	0%	25%	-2%
CCOC(=O)c1ccc(NS(=O)(=O)c2ccc3[nH]c4c(c3c2)CCCCC4)cc1	x	x	x	x	x	-1%
COc1cc(C(=O)NC(C)c2ccc(S(N)(=O)=O)cc2)ccc1OCC(=O)N1CCOCC1 (stereo not drawn)	-2	59%	-3	5%	10%	6%
COC(=O)C(=Cc1ccccc1[N+](=O)[O-])C(=O)OC	8	u	-1	9.3µM*	-38%	7.1µM*
Cc1nc(N2CCC(C(N)=O)CC2)c2c(-c3cccs3)csc2n1	-4	-5%	-27	-19%	x	1%
C/C(=N\Nc1cccc2cccnc12)c1ccc(C)cc1	31*	344%	93*	400%	8%	-6%
Cc1cc(C)nc(SCc2nnc(SCC(=O)Nc3ccc(C)c(C)c3)n2Cc2ccco2)n1	11	u	-13	13µM*	-5%	u
SMILES	CHX counter	Pf growth 48h	Shiga toxin inh	Pf growth 96h	NS1 function inh	Sm TGR block
CCc1ccc(CN(C)Cc2nc(Cc3ccc(OC)c(OC)c3)no2)nc1	-2	u	-6	5%	-4%	32µM*
COc1ccccc1CNC(=O)CCC1N=C2c3ccccc3N=C(SCC(=O)Nc3ccc(N(C)C)cc3)N2C1=O (stereo not drawn)	x	x	x	x	x	0%
CCCn1c(N)c(C(=O)CSc2nc3ccccc3s2)c(=O)[nH]c1=O	15	u	61*	u	x	4%
CC(C)c1ccc(NC(=S)NN2CCOCC2)cc1	23*	105%	48*	u	11%	-32%
O=C(Cc1ccccc1)Nc1cccc(N2C(=O)C=CC2=O)c1	-3	-2%	15	-25%	-24%	0.45µM*
COc1ccccc1C(=O)N=c1sc2c(C)ccc(OC)c2n1C	40*	51%	107*	36%	3%	5%
Cc1cc(C)c(C(=O)Nc2ccccc2)c(CC(C)(C)C(=O)O)c1	2	43%	8	23%	-5%	-3%
CCCN1C(=O)c2ccccc2NC1c1cc(OC)c(OC)c(OC)c1 (stereo not drawn)	-2	u	-6	3%	1%	-2%
O=C(c1cccc2ccccc12)N1CCCCC1	1	u	-8	14%	6%	-28%
c1ccc(CSc2nc3ncncc3[nH]2)cc1	3	-4%	40	-23%	-1%	13%
COCCNC(=O)C1(C(F)(F)F)C/C(=C\CCO)CCCO1 (stereo not drawn)	-3	x	-10	x	x	x
O=C(Nc1cccnc1)c1ccc(Cl)c(S(=O)(=O)N2CCOCC2)c1	-5	-26%	-8	-23%	-5%	-15%
CCn1c(C)nc2cc(C(=O)OC(C(F)(F)C(F)F)C(F)(F)C(F)F)ccc21	45*	9%	70*	167%	-77%	-5%
O=C(/C=C/c1ccccc1[N+](=O)[O-])Nc1cccnc1	36*	135%	45*	178%	-5%	-4%
CCOCCOC(=O)c1ccc(NC(=O)C2COc3ccccc3O2)cc1 (stereo not drawn)	22*	19%	38	u	-24%	1%
CCN1CCN(C(c2ccc(OC)cc2)c2c(O)cc(C)n(Cc3ccco3)c2=O)CC1 (stereo not drawn)	x	x	x	x	x	5.6µM*
CSC(=NC#N)N1CCN(c2cccc(Cl)c2)CC1	1	u	37	-15%	-59%	-1%
COc1ccc(CNC(=O)CCc2cn(C)c3ccccc23)cc1	x	x	x	x	x	-3%
O=C(NCCN1CCCCC1)Nc1ccc(F)c(Cl)c1	13	-17%	-8	x	-5%	-18%

Source: PubChem BioAssay (National Center for Advancing Translational Sciences (NCATS))
